For 39 compounds, growth results are on record in PubChem BioAssay (NCI).

About 83,000 compounds went through this panel and 20% of them were active in at least one assay; those are over-represented in the sample as a whole.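 Activity criterion: percent growth below 10, measured after cells in 96-well plates were exposed to a single compound concentration for 48 hours.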 A number with no mark means an inactive call. Active and inactive are the calls of the source.

The first assay relates to SNB-19 CNS. Description: NCI-60 one-dose screen, 48 h (100 = growth as untreated, 0 = no growth, -100 = all killed). The settings on record: 10 µM.
On to `C=C(C(=O)c1ccccc1)C(NC(C)(C)C)c1ccccc1` (stereo not drawn), for which the growth is 80.8%.
The same measure, in the same setting: in the case of `O=c1c2ccccc2nc(SCCN2CCCCC2)n1CCc1ccccc1` it was 102%; in that of `N=c1c2c(-c3ccccc3)c(-c3ccccc3)n(Cc3ccccc3)c2ncn1CCCO`, 48.3%; in that of `COc1cc(/C=C2\Oc3cc(OCC(=O)c4ccccc4)ccc3C2=O)cc(OC)c1OC`, 118%.
With `Cc1ccc(NC(=O)CSc2nc3ccccc3c(=O)n2CCc2ccccc2)c(C(=O)O)c1`, the growth was 105%.
`O=C(Nc1nc2ccc(F)cc2s1)c1cc(-c2ccc(F)cc2)n2nc(-c3ccccc3)cc2n1`: the growth is 88%.
Still for that read-out and setting: the value for `CN1CCCNc2c(c(=O)c2=O)NCCCN(C)CCCNc2c(c(=O)c2=O)NCCCN(C)CCCNc2c(c(=O)c2=O)NCCCN(C)CCCNc2c(c(=O)c2=O)NCCCN(C)CCCNc2c(c(=O)c2=O)NCCCN(C)CCCNc2c(c(=O)c2=O)NCCCN(C)CCCNc2c(c(=O)c2=O)NCCC1` was 40.5%; that for `CCN1CCC2(CC1)OC(c1ccccc1)C(c1ccccc1)O2` (stereo not drawn) was 112%.
In the case of `O=C(O)c1ccc(Cl)cc1Nc1ccc(F)cc1`, the growth was 87.1%.
Same read-out and setting: in the case of `CCCCCC(=O)c1ccc(OCCCN2CCN(C(=O)OCC)CC2)cc1` it was 95.9%; in that of `COc1ccc(NC(=O)CSc2nc3ccccc3c(=O)n2CCc2ccccc2)cc1`, 59.4%.
Turning to `COc1ccc(-c2nnc(-c3c(-c4ccccc4)nc4ncccn34)o2)cc1OC`, the growth was 100%.
Still for that read-out and setting: in the case of `COc1ccc2nc3cc(Cl)ccc3c(NCCNCC(C)O)c2c1` (stereo not drawn) it was 34%; in that of `CC(C)(C)NC/C(=C\c1ccccc1)C(=O)c1ccccc1`, 66.1%; in that of `COc1ccc(-c2ccc3cc(C(=O)Nc4ccc(O)c(C(=O)/C=C/c5cc(OC)c(OC)c(OC)c5)c4)ccc3c2)cc1`, 96.1%.
In the case of `CCCCN(CCCC)c1cc(C(=O)CCCCCN)c2ccccc2n1`, the growth is 105%.
Still for that read-out and setting: in the case of `COc1ccc(NC(=O)Cc2nc3nc4sc(C)c(C)c4c(=O)n3[nH]2)cc1` it was 105%.
On the same count and under the same terms, the value for `COc1cc(-c2nc(-c3nnc(-c4ccc(F)c(Cl)c4)o3)c3ccccn23)cc(OC)c1OC` was 4.53% (active).
Consider `NC(=O)SCC(=O)Nc1ccc(S(N)(=O)=O)cc1`, for which the growth is 104%.
Take `Nc1nccc(Nc2ccccc2)n1`: the growth is 116%.
`Oc1[nH]c2cc(Cl)ccc2c1/C=c1/ccc2c(c1)N=C(c1cc(F)cc(F)c1)N=2`: the growth is 64.5%.
On the same count and under the same terms, the value for `c1ccc2c(c1)oc1c3cccnc3ccc21` was 95.3%; that for `COc1ccc2c(c1)sc1nc(-c3ccccc3)c(-c3ccsc3)n12` was 40.8%; that for `CSc1cc(SC)ncn1` was 91%.
Still for that read-out and setting: the value for `COc1ccc2c(c1)sc1nc(-c3ccccc3)c(-c3ccc(O)c(OC)c3)n12` was 80.4%; that for `CCCCCCCCCCCCCC[n+]1ccc(C(N)=O)cc1` was -58.5% (active); that for `CN1c2ccccc2[C@]2(Cc3ccccc3)Cc3ccccc3N[C@H]12` was 104%.
Still for that read-out and setting: the value for `CCN(CC)CCSCCCNc1c2ccc(Cl)cc2nc2ccc(OC)cc12` was -38.4% (active); that for `CC(=O)c1cc(Br)ccc1O` was 109%.
For `COc1ccc(-c2nc3sccn3c2-c2nc3c([nH]2)C(=O)c2ccccc2C3=O)cc1`, the growth was 96.4%.
The same measure, in the same setting: in the case of `N=C1c2nc3n(c2C(=O)c2nc4n(c21)CCCC4)CCCC3` it was 30%; in that of `COc1ccc(-c2nc3ccccn3c2-c2nnc(-c3cc(OC)c(OC)c(OC)c3)o2)cc1`, 44.5%.
On the same count and under the same terms, in the case of `CCN(CC)CCOc1nc2ccc(OC)cc2c2c1-c1ccc(OC)cc1C2=O` it was 33.5%; in that of `CCCCCCCCN(CCCCCCCC)CCCCCCCCCN1CCCc2cc(OC)ccc21`, 98.3%.
Take `COc1ccc2c(c1)C(=O)c1c-2c(OCCN(C)C)nc2cc(OC)c(OC)cc12`: the growth was 57.1%.
For the compound `COc1ccc(/C(=C2\O[C@@H]([C@H]3COC(C)(C)O3)[C@H]3OC(C)(C)O[C@@H]23)c2cc(OC)c(OC)c(OC)c2)cc1O`, the growth is 47.4%.
Turning to `Nc1ccn(C2CC(O)C(CO)O2)c(=O)n1` (stereo not drawn), the growth was 99.7%.
The same measure, in the same setting: the value for `CC(C)=CCc1ccc(O)c(=O)cc1C(C)C` was 41%; that for `COc1cc(NC(=O)CSc2nc3ccccc3c(=O)n2CCc2ccccc2)cc(OC)c1OC` was 27%.

For the next assay, the system named is U251 CNS. The description is as above. To be noted: 10 µM.
As for `C=C(C(=O)c1ccccc1)C(NC(C)(C)C)c1ccccc1` (stereo not drawn), the growth is 4.4% (active).
For the compound `O=c1c2ccccc2nc(SCCN2CCCCC2)n1CCc1ccccc1`, the growth is 86.7%.
Take `N=c1c2c(-c3ccccc3)c(-c3ccccc3)n(Cc3ccccc3)c2ncn1CCCO`: the growth is 24.5%.
Same read-out and setting: the value for `COc1cc(/C=C2\Oc3cc(OCC(=O)c4ccccc4)ccc3C2=O)cc(OC)c1OC` was 90.1%; that for `Cc1ccc(NC(=O)CSc2nc3ccccc3c(=O)n2CCc2ccccc2)c(C(=O)O)c1` was 101%; that for `O=C(Nc1nc2ccc(F)cc2s1)c1cc(-c2ccc(F)cc2)n2nc(-c3ccccc3)cc2n1` was 102%.
Still for that read-out and setting: in the case of `CN1CCCNc2c(c(=O)c2=O)NCCCN(C)CCCNc2c(c(=O)c2=O)NCCCN(C)CCCNc2c(c(=O)c2=O)NCCCN(C)CCCNc2c(c(=O)c2=O)NCCCN(C)CCCNc2c(c(=O)c2=O)NCCCN(C)CCCNc2c(c(=O)c2=O)NCCCN(C)CCCNc2c(c(=O)c2=O)NCCC1` it was 15.2%; in that of `CCN1CCC2(CC1)OC(c1ccccc1)C(c1ccccc1)O2` (stereo not drawn), 109%.
The same measure, in the same setting: in the case of `O=C(O)c1ccc(Cl)cc1Nc1ccc(F)cc1` it was 52.3%; in that of `CCCCCC(=O)c1ccc(OCCCN2CCN(C(=O)OCC)CC2)cc1`, 98.2%; in that of `COc1ccc(NC(=O)CSc2nc3ccccc3c(=O)n2CCc2ccccc2)cc1`, 71.4%.
Regarding `COc1ccc(-c2nnc(-c3c(-c4ccccc4)nc4ncccn34)o2)cc1OC`, the growth is 101%.
Same read-out and setting: in the case of `COc1ccc2nc3cc(Cl)ccc3c(NCCNCC(C)O)c2c1` (stereo not drawn) it was -8.32% (active).
On to `CC(C)(C)NC/C(=C\c1ccccc1)C(=O)c1ccccc1`, for which the growth was -18.1% (active).
On the same count and under the same terms, the value for `COc1ccc(-c2ccc3cc(C(=O)Nc4ccc(O)c(C(=O)/C=C/c5cc(OC)c(OC)c(OC)c5)c4)ccc3c2)cc1` was 92.6%.
Take `CCCCN(CCCC)c1cc(C(=O)CCCCCN)c2ccccc2n1`: the growth is -77.9% (active).
Same read-out and setting: in the case of `COc1ccc(NC(=O)Cc2nc3nc4sc(C)c(C)c4c(=O)n3[nH]2)cc1` it was 91.2%; in that of `COc1cc(-c2nc(-c3nnc(-c4ccc(F)c(Cl)c4)o3)c3ccccn23)cc(OC)c1OC`, 31.8%; in that of `NC(=O)SCC(=O)Nc1ccc(S(N)(=O)=O)cc1`, 104%.
The same measure, in the same setting: the value for `Nc1nccc(Nc2ccccc2)n1` was 104%; that for `Oc1[nH]c2cc(Cl)ccc2c1/C=c1/ccc2c(c1)N=C(c1cc(F)cc(F)c1)N=2` was 20.7%; that for `c1ccc2c(c1)oc1c3cccnc3ccc21` was 97.9%.
Still for that read-out and setting: in the case of `COc1ccc2c(c1)sc1nc(-c3ccccc3)c(-c3ccsc3)n12` it was 26.9%.
For `CSc1cc(SC)ncn1`, the growth was 108%.
On to `COc1ccc2c(c1)sc1nc(-c3ccccc3)c(-c3ccc(O)c(OC)c3)n12`, for which the growth is 41.7%.
On the same count and under the same terms, in the case of `CCCCCCCCCCCCCC[n+]1ccc(C(N)=O)cc1` it was -100% (active); in that of `CN1c2ccccc2[C@]2(Cc3ccccc3)Cc3ccccc3N[C@H]12`, 106%.
Take `CCN(CC)CCSCCCNc1c2ccc(Cl)cc2nc2ccc(OC)cc12`: the growth was -70.6% (active).
Same read-out and setting: in the case of `CC(=O)c1cc(Br)ccc1O` it was 108%.
Same read-out and setting: in the case of `COc1ccc(-c2nc3sccn3c2-c2nc3c([nH]2)C(=O)c2ccccc2C3=O)cc1` it was 87.1%; in that of `N=C1c2nc3n(c2C(=O)c2nc4n(c21)CCCC4)CCCC3`, 50.7%.
As to `COc1ccc(-c2nc3ccccn3c2-c2nnc(-c3cc(OC)c(OC)c(OC)c3)o2)cc1`, the growth is 45.8%.
On the same count and under the same terms, in the case of `CCN(CC)CCOc1nc2ccc(OC)cc2c2c1-c1ccc(OC)cc1C2=O` it was -87.9% (active); in that of `CCCCCCCCN(CCCCCCCC)CCCCCCCCCN1CCCc2cc(OC)ccc21`, 90.7%; in that of `COc1ccc2c(c1)C(=O)c1c-2c(OCCN(C)C)nc2cc(OC)c(OC)cc12`, 50.5%.
The same measure, in the same setting: in the case of `COc1ccc(/C(=C2\O[C@@H]([C@H]3COC(C)(C)O3)[C@H]3OC(C)(C)O[C@@H]23)c2cc(OC)c(OC)c(OC)c2)cc1O` it was 46.2%; in that of `Nc1ccn(C2CC(O)C(CO)O2)c(=O)n1` (stereo not drawn), 105%; in that of `CC(C)=CCc1ccc(O)c(=O)cc1C(C)C`, 15.5%.
With `COc1cc(NC(=O)CSc2nc3ccccc3c(=O)n2CCc2ccccc2)cc(OC)c1OC`, the growth is -12.5% (active).
